Laboratory results reported in the supplement of paper PMC6555819.

Key:
Experiment in all cases: PBM binding z-score (relative to random genomic background probes); higher = stronger binding; sequences stand for … in GC…GCGATTGACAGCGTAGAATGAAGG
[1] = tested on: FXR:RXRa (NR concentration 270 nM, RXRa partner concentration 90 nM)
In short: (§1)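 Each nuclear receptor dimer, without ligand, was incubated for 1 h on custom Agilent 4×180K protein-binding microarrays. Binding was detected with antibodies against each partner (one per run), and scanned fluorescence was regression-normalized. The binding z-scores are referenced to random human genomic background probes.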

[2] = tested on: LXRa:RXRa (NR concentration 270 nM, RXRa partner concentration 90 nM)
In short: as §1

[3] = tested on: LXRa homodimer (NR concentration 270 nM)
In short: as §1

[4] = tested on: LXRb:RXRa (NR concentration 270 nM, RXRa partner concentration 90 nM)
In short: as §1

[5] = tested on: LXRb homodimer (NR concentration 270 nM)
In short: as §1

[6] = tested on: PPARa:RXRa (NR concentration 270 nM, RXRa partner concentration 90 nM)
In short: as §1

[7] = tested on: PPARg:RXRa (NR concentration 180 nM, RXRa partner concentration 90 nM)
In short: as §1

[8] = tested on: PPARg:RXRa 270nM:90nM, anti-RXR (NR concentration 270 nM, RXRa partner concentration 90 nM)
In short: as §1

[9] = tested on: PPARg:RXRa 30nM:10nM, anti-RXR (NR concentration 30 nM, RXRa partner concentration 10 nM)
In short: as §1

[10] = tested on: PPARg:RXRa 90nM:30nM, anti-RXR (NR concentration 90 nM, RXRa partner concentration 30 nM)
In short: as §1

Row | Sequence | PBM binding z-score [1] | PBM binding z-score [2] | PBM binding z-score [3] | PBM binding z-score [4] | PBM binding z-score [5] | PBM binding z-score [6] | PBM binding z-score [7] | PBM binding z-score [8] | PBM binding z-score [9] | PBM binding z-score [10]
1 | GCGACTGGGGCATCAGCAGGCTACCATAACTTAA | -0.662 | -0.723 | -0.307 | -0.378 | -1.43 | 0.138 | 0.565 | 0.457 | -1.02 | -0.389
2 | GCTATTAGTTGAAAGGGCAAGCGAATGATTCTCG | 0.532 | 0.54 | -0.0155 | 0.379 | -0.106 | 2.13 | 2.5 | 4.12 | 2.04 | 4.08
3 | ACAGACAGGTGAGTGAAGTTAACTCAGCTGGACG | -0.59 | -0.611 | -0.779 | -0.663 | -0.63 | -0.341 | 0.529 | -0.616 | -0.371 | -0.832
4 | TCGAGTAGGTTAGTCGGGGCCTTCAGCCAACATA | -0.352 | -0.131 | -0.672 | 0.0154 | -1.21 | 0.259 | -0.8 | 0.291 | 0.448 | 0.62
5 | TCATAAAGGTAAACAGGTGAAAGTCCGTAAGTTA | 1.21 | 1.53 | 0.0462 | 1.44 | -0.2 | 2.83 | 2.29 | 3.47 | 4.28 | 3.89
6 | CAAACTAGTTCAAGGTCAAAGTCGGTTTGTGCCA | 5.67 | 5.81 | 6.22 | 4.81 | 1.76 | 5.13 | 3.27 | 3.88 | 1.53 | 3.03
7 | CCTACTGGGCCGCGAAAGGTCATTGATTCAGTGA | 3.37 | 4.49 | 3.63 | 3.85 | 0.0149 | 4.35 | 1.94 | 3.69 | 0.701 | 2.76
8 | ACTATTAGATGAGACGAGGGCAACCGATAGGTTG | 0.455 | 0.107 | 0.389 | 0.0232 | 0.456 | 0.35 | 1.04 | 0.132 | 0.496 | 0.603
9 | AGAAAGAGGGCAATGAGTTGATAGCACGGGTGGC | 0.593 | 0.892 | 0.104 | 0.387 | 0.472 | 1.55 | 1.23 | 0.938 | 0.0317 | 0.591
10 | TAGCCTAGGTCAGATCGGTCCAGTATACGCTATA | 1.8 | 0.953 | -0.475 | 0.809 | -0.111 | 1.74 | 0.543 | 0.782 | -0.239 | 0.0897
11 | ACTAGCAGGCGAAGGGTCACTCAAGATTAGTCCG | 2.18 | 2.19 | 0.132 | 2.12 | -0.71 | 3.72 | 5.6 | 5.62 | 3.86 | 6.27
12 | ATCGATAGGTCGTGAGGTGAGTATACAGAAAGGC | 1.25 | 1.3 | -0.0722 | 1.07 | 0.187 | 2.43 | 1.32 | 1.08 | 0.506 | 0.989
13 | GCGACTGGCGCAAAGCAGGTTACCATAAGGTTGG | -0.457 | -0.431 | -0.662 | -0.683 | -1.4 | -0.182 | 0.258 | -0.247 | -0.734 | -0.475
14 | CGGACTAGGTCATCCAGGACAGTGAATACATTGA | 3.64 | 2.45 | 0.39 | 1.81 | -0.227 | 4.22 | 6.64 | 5.63 | 3.03 | 4.87
15 | CGTCCAAGGTCGGCAGGTCAGTGAAAGCGACGTG | 1.48 | 0.7 | -0.723 | 0.338 | -1.39 | 1.95 | -0.15 | 0.764 | -0.459 | -0.168
16 | CCTGCTAGGTCAATGGTCAGCGAAAGCAGCTCGC | 2.75 | 2.4 | -0.241 | 1.4 | 0.134 | 3.37 | 5.06 | 5.2 | 3.2 | 5.18
17 | GCTAGTTGGTCAGTAAAAGGACACACACCGGTCG | -0.0634 | -0.0918 | 0.213 | -0.44 | -0.0401 | -0.104 | 0.654 | 0.282 | -0.0614 | -0.0124
18 | AGAATCAGGTTATTAAGATCAGGGAATTGCGGTC | 0.5 | 0.587 | 0.33 | 0.473 | 0.697 | 1.16 | 0.693 | 1.04 | 0.466 | 0.97
19 | TCTGCTAGGTGAACGATGGTCAGCTAATCTGCTA | -0.414 | -0.432 | -0.946 | -0.499 | -1.35 | 0.449 | 0.238 | 0.769 | 1.17 | 0.916
20 | GGAACGAGGGCAAAGTTGAAAGCATCTGTCGACG | 2.18 | 1.34 | -0.458 | 1.26 | -0.325 | 4.91 | 8.72 | 8.04 | 7.29 | 8.83
21 | TCGAGTAGGTTACCAATGGGGCATTCTGCTTTCT | 0.0174 | 1.11 | -0.471 | 0.975 | -0.712 | 1.33 | 0.0267 | 1.1 | 0.935 | 0.902
22 | AGTCAAAGTTCAGGACGAGTTAACGTAAAGCACG | 3.79 | 3.99 | 1.02 | 1.9 | 0.173 | 3.38 | 4.32 | 4.63 | 2.21 | 4.17
23 | GCAGACAGGTGAAACGCAGGTAACTCAAGGTGGC | -0.175 | 0.4 | -0.42 | -0.165 | -1.28 | 0.892 | 0.604 | -0.0904 | -0.0664 | -0.118
24 | ACTATTAGTTGACTTAGGGCAACCGTTACGACGC | 0.212 | 0.547 | 0.268 | 0.434 | 0.514 | 0.372 | 0.776 | 0.417 | 0.154 | 0.461
